Data published in article PMC3795721, “Screening for Protein-DNA Interactions by Automatable DNA-Protein Interaction ELISA”.

Biological target: AT4G31550 (Arabidopsis thaliana, UniProt Q9SV15 228-325)
Test: DPI-ELISA; DPI-ELISA, streptavidin 384-well plate, 1-2 pmol biotinylated dsDNA per well, crude native E. coli extract, anti-His detection; buffer as in Brand et al. [46],; high values mean tight binding
Settings: tags: C-terminal His (pET-DEST42); label: 5' biotin on forward strand; dsDNA, one strand shown

Sequence of AT4G31550 (Q9SV15 228-325): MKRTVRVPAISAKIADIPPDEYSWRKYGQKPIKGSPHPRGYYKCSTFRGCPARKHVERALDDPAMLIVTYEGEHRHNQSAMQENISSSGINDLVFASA

| Sequence | binding signal [absorbance] |
| --- | --- |
| AAAAAACATTGATAAAATCTCCAGGCAAAA | 0.63 ± 0.141 |
| AAAAAACTGCTAATCGGTGACCCGATAAAA | 0.745 ± 0.00707 |
| AAAAAAGGCCACGGTAACCCCTTTTGAAAA | 0.695 ± 0.12 |
| AAAAAAACCTCTTTATTCTCGATTGTAAAA | 0.585 ± 0.0495 |
| AAAAAAGCCATCATGGTTAGTGTACAAAAA | 0.665 ± 0.148 |
| AAAAAATTAGGACCATCCCCACTAGGAAAA | 0.69 ± 0.0707 |
| AAAAAAATCATCCTATTGTTGCTGTCAAAA | 0.665 ± 0.12 |
| AAAAAAGGCCGTTGGACCTCGGTCTAAAAA | 0.66 ± 0.0707 |
| AAAAAATCGCACTGCCGCCGATGGCTAAAA | 0.625 ± 0.134 |
| AAAAAAATTCGCAACCCTCACGTTCGAAAA | 0.67 ± 0.0566 |
| AAAAAATCTGTTCTCGTTTCCCCTTCAAAA | 0.805 ± 0.262 |
| AAAAAAATCCGATCGATGCATATATAAAA | 0.725 ± 0.106 |
| AAAAAACCGGCACGATTTGGATATTCAAAA | 0.64 ± 0.113 |
| AAAAAACTTCCCTCCTTGTCCTCCCCAAAA | 0.66 ± 0.113 |
| AAAAAAATCGTTGTTATCGTATTTATAAAA | 0.565 ± 0.12 |
| AAAAAAGTCTCACCTTTAGTCTTAATAAAA | 0.64 ± 0.0283 |
| AAAAAATTTGTACTTTAAGTTTACATAAAA | 0.56 ± 0.0849 |
| AAAAAACCCATCCTTCGTTCCATCGTAAAA | 0.76 ± 0.141 |
| AAAAAACTGGTGTATCTCCTCAATTAAAAA | 0.635 ± 0.0636 |

| Sequence | binding signal [absorbance] |
| --- | --- |
| AAAAAACCTTCCCCCTCTTCTGCCTTAAAA | 0.665 ± 0.0354 |
| AAAAAAGTTTCTGCTTTCCCTTTCGTAAAA | 0.665 ± 0.205 |
| AAAAAACCGACCTGCACGTCGCTGCTAAAA | 0.505 ± 0.106 |
| AAAAAAGCTTTCAACATCTGCGTCCAAAAA | 0.42 ± 0.0424 |
| AAAAAAGGGCGAGCGCTGGATCCACAAAA | 0.505 ± 0.106 |
| AAAAAAAACAAAACCTCCTAATAGCGAAAA | 0.42 ± 0.113 |
| AAAAAAACCGATTACCATTTTTACTGAAAA | 0.695 ± 0.148 |
| AAAAAATGTTGTTGCTGTTGGTCCTAAAAA | 0.695 ± 0.0778 |
| AAAAAACTGTCTGTCCTATATCACTTAAAA | 0.66 ± 0.099 |
| AAAAAATGGGGCTCTGGCCCACCGTAAAAA | 0.525 ± 0.0778 |
| AAAAAAGGTTGGTACGTCGAGTTCTTAAAA | 0.565 ± 0.163 |
| AAAAAATCCTGTTTGCGTTTGATTTTAAAA | 0.51 ± 0.099 |
| AAAAAAACGCTATATATTGGTGCTAGAAAA | 0.695 ± 0.134 |
| AAAAAATCATCTCTATGTTATTGTTGAAAA | 0.58 ± 0.113 |
| AAAAAATTACTCCTAGCCCTCATTCAAAAA | 1.36 ± 0.976 |
| AAAAAAGTAGGTGCTGATGCTGGCCGAAAA | 0.59 ± 0.0141 |
| AAAAAAACCCTGTGTCGGCCGATAAAAAA | 0.58 ± 0.099 |
| AAAAAAGTCCATAAACTAAATTGGATAAAA | 0.525 ± 0.0495 |
| AAAAAATGGAAGGAGAGGGATGAAATAAAA | 0.57 ± 0.156 |
